# Values joined by “and” are separate entries in the source; they are usually repeats but may differ in a detail not shown here. Equal entries are not always repeated. Active and inactive are the calls of the source. Rule for the calls: active = hit-call score of the fitted dose curve at least 0.9, where 1 is the maximum; inactive = score below 0.9.
# Read-out: Cytochrome P450 4A22 (Homo sapiens) (UniProt Q5TCH4)
# Assay: LTEA_HepaRG_CYP4A22: Life Technologies and Expression Analysis (LTEA) Assay for Cytochrome P450 4A22 (CYP4A22) using HepaRG (AID 2283495)
# Conditions: mRNA level, 48 h; actives raise or lower the signal
# Description: LTEA_HepaRG is a cell based, multiplexed-readout assay that uses HepaRG, a human liver cell line, with measurements taken at 48 hours after chemical dosing on a 96-well plate.LTEA_HepaRG_CYP4A22 is one of 102 assay component(s) measured in the LTEA HepaRG cell culture assay. It is a marker of NR mediated metabolism.Data from the assay component LTEA_HepaRG_CYP4A22 was analyzed into 1 endpoint. This assay endpoint, LTEA_HepaRG_CYP4A22, was analyzed with bidirectional fitting relative to DMSO as the negative control and baseline of activity. Using a type of inducible reporter, measures of mRNA induction for gain or loss-of-signal activity can be used to understand regulation of transcription factor activity. To generalize the intended target to other relatable targets, this assay endpoint is annotated to the cyp intended target family, where the subfamily is xenobiotic metabolism.
# A total of 1060 chemcials from the ToxCast library were tested in eight-point concentration-response experiments. Cell culture and cytotoxicity assays were conducted at Thermo Fisher Scientific's Custom Services facility (Madison, WI). A single lot of human HepaRG cells (Thermo Fisher Scientific, Frederick, MD) was used for the cell culture experiments. 96-well format collagen type I coated plates of human HepaRG cells were prepared using established methods. Briefly, cryopreserved HepaRG cells were thawed, plated at a density of approximately 100,000 cells/well in HepaRG Thaw, Plate, and General Purpose media (HPRG770, Thermo Fisher Scientific), and incubated for 48 hours. 0.5% DMSO was selected as vehicle control to balance the requisite need of DMSO in HepaRG cultures to maintain differentiation (for example, baseline metabolism, proportions of hepatocytes vs. cholangiocytes), while enabling further hepatic receptor pathway activation (for example, PXR and CAR) in response to chemical exposure. 48 hours after plating, the culture medium was replaced with HepaRG Serum-Free Incudtion Media. Cells were exposed to each test chemical in duplicate and maintained in CO2 incubators for another 48 hours. Chemical plates were thawed to room temperature and 200x concentrations of treatment groups were prepared. 8-point conentration-reponse curves were made with the highest exposure at 100 uM, followed by half-log dilutions, all in 0.5% DMSO. Each test plate contained variouse controls, induction positive controls (1mM phenobarbital), cytotoxicity positive controls ([…] aflatoxin B1), vehicle controls (0.5% DMSO), and total lysis controls (0.5% DMSO). Cell morphology images were taken using an Essen IncuCyte FLR automated microscope, with six 96-well plates imaged in about 24 minutes. Images were captured and exported and JPEG files. Spent culture media was transfered to black-well plates for the LDH assay, and remaining media was sorted at -80 C for later use. Cells were treated with RLT buffer and frozen until shipped for gene expression analysis. Total RNA was isolated from the cell suspension in 75 uL of Buffer RLT (Qiagen, Germantown, MD 20874) by Quintiles/Expression Analysis (Durham, NC) using a custom isolation procedure. Total RNA from each plate well was transferred to a preamplification plate. Fluidigm's 96.96 Dynamic ArrayTM (Fluidigm, Amsterdam, the Netherlands) technology was used for gene expression analyses by quantitative reverse transcription polymerase chain reaction (qRT-PCR, performed by Quintiles/Expression Analysis, Durham, NC)89. Standard TaqManTM Assays (Applied Biosystems/ThermoFisher Scientific, Foster City, CA) were used to assess the expression of 93 genes selected based on their selectivity and sensitivity to important hepatic receptors known to be modulated by environmental chemicals; importance in human hepatocyte functionality; and hepatotoxicity. […]
Compound,outcome,AC50
CC(C)(C)c1cc(O)ccc1O,inactive,
ClCC(Cl)CCl,inactive,
C=CC(=O)OCCCCCC(C)C,inactive,
O=[N+]([O-])c1ccc(O)c([N+](=O)[O-])c1,,27.8 µM (active)
CCC(=O)C(CC(C)N(C)C)(c1ccccc1)c1ccccc1 (stereo unspecified),inactive,
CCOP(=S)(OCC)Oc1nc(Cl)c(Cl)cc1Cl,inactive,
NC(=O)O,inactive,
O=C(Nc1ccc2[nH]ccc2c1)c1cc2cc(F)ccc2n1Cc1cccc(F)c1,,22.3 µM (active)
CC(C)(OO)c1ccccc1,inactive,
COc1cc(-c2ccc(N)c(OC)c2)ccc1N,,38.3 µM (active) and 50 µM (active)
ClC1(Cl)C2(Cl)C3(Cl)C4(Cl)C(Cl)(Cl)C5(Cl)C3(Cl)C1(Cl)C5(Cl)C24Cl (stereo unspecified),inactive,
O=C1C2(Cl)C3(Cl)C4(Cl)C(Cl)(Cl)C5(Cl)C3(Cl)C1(Cl)C5(Cl)C24Cl (stereo unspecified),,24.1 µM (active)
CN(C)N=O,inactive,
CCN1CCC2(CC1)COc1cc3c(cc12)N(C(=O)c1ccc(-c2ccc(-c4nnc(C)o4)cc2C)cc1)CC3,inactive,
Cn1sc(Cl)cc1=O,inactive,
CC(C)(C)CC(C)(C)c1ccc(O)cc1,,50 µM (active)
O=c1[nH]c(=O)[nH]c(=O)[nH]1,inactive,
CCOP(=S)(OCC)SCSP(=S)(OCC)OCC,,0.0742 µM (active)
O=C(O)C(F)(F)C(F)(F)C(F)(F)C(F)(F)C(F)(F)C(F)(F)C(F)(F)C(F)(F)C(F)(F)C(F)(F)F,inactive,
Cc1ccccc1N,inactive,
C[C@]12CCC(=O)C[C@@H]1CC[C@@H]1[C@@H]2CC[C@]2(C)[C@@H](O)CC[C@@H]12,,28.8 µM (active)
O=C(O)C(F)(F)C(F)(F)C(F)(F)C(F)(F)C(F)(F)C(F)(F)F,,21.4 µM (active)
Oc1cccc2cccnc12,inactive,
CC(C)(c1ccccc1)c1ccc(O)c(C(C)(C)c2ccccc2)c1,,70.4 µM (active)
O=C(O)C(Cl)(Cl)Cl,inactive,
CCC(C)(C)c1ccc(O)c(C(C)(C)CC)c1,inactive,
